# Measurements: PubChem BioAssay (NCI)
# Compounds without any hit were thinned out: in the full panel of roughly 79,000, 15% have a hit. Values without a mark were called inactive. Calls of active or inactive are those of the source. Cut-off read from the data, not from the text of the source: active = growth inhibition above about 70%; inactive = the rest.
# Key:
# [1] = NCI Yeast Anticancer Drug Screen. Data for the rad50 strain (AID 155);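 note: 0% = growth of vehicle-only cultures of the same strain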; conditions: S. cerevisiae rad50 strain growth inhibition; at 50.0 µM; stronger effect = higher value
# Outline: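 Yeast carrying a defined DNA repair defect were exposed to test compounds, and growth was compared with vehicle-treated controls to give percent inhibition.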
# [2] = NCI Yeast Anticancer Drug Screen. Data for the mec2-1 strain (AID 157); conditions: S. cerevisiae mec2-1 strain, at 50.0 µM, stronger effect = higher value
# Outline: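 Mutant yeast (mec2-1) grown with compound; growth inhibition relative to vehicle control reported.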
# [3] = NCI Yeast Anticancer Drug Screen. Data for the sgs1 mgt1 strain (AID 161);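 note: 0% = growth of cultures given vehicle only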; conditions: S. cerevisiae sgs1 mgt1 strain, at 50.0 µM, stronger effect = higher value
# Outline: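 Growth of a repair-deficient yeast mutant was monitored after compound treatment and expressed as inhibition relative to vehicle-treated cultures.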
# [4] = NCI Yeast Anticancer Drug Screen. Data for the cln2 rad14 strain (AID 165);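 note: 0% = growth equal to vehicle treated cultures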; conditions: S. cerevisiae cln2 rad14 strain, at 50.0 µM, stronger effect = higher value
# Outline: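 Readout is yeast growth inhibition versus vehicle-treated controls, using a strain with cln2 and rad14 alterations exposed to compound.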
# [5] = NCI Yeast Anticancer Drug Screen. Data for the bub3 strain (AID 167); conditions: S. cerevisiae bub3 mutant strain, at 50.0 µM, stronger effect = higher value
# Outline: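 Compounds were applied to a genetically altered yeast strain carrying a cell-cycle control defect. Growth inhibition was scored against vehicle-treated controls.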
# [6] = NCI Yeast Anticancer Drug Screen. Data for the mlh1 rad18 strain (AID 175); conditions: S. cerevisiae mlh1 rad18 strain growth inhibition; at 50.0 µM; stronger effect = higher value
# Outline: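 Genetically defined yeast (DNA repair-deficient) exposed to compounds; growth inhibition determined relative to vehicle.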
Structure (SMILES),growth inhibition [1],growth inhibition [2],growth inhibition [3],growth inhibition [4],growth inhibition [5],growth inhibition [6]
C=CCSc1ncnc2c1c(C#N)cn2C1OC(CO)C(O)C1O (configuration not stated),22%,-21.2%,-16.9%,17.5%,7.25%,28.4%
BrCCCCCCCCCBr,9.75%,-3.35%,1.05%,12.9%,-16.6%,29.1%
CNCC(OC(C)C)c1ccc(O)c(O)c1 (configuration not stated),-3.3%,-2.85%,-0.05%,-36.4%,-19.2%,16.2%
O=C(O)c1cc2ccccc2c(N=Nc2cc(C(F)(F)F)ccc2Cl)c1O,-12.2%,-9.65%,-4.05%,5.4%,-6.3%,-13.1%
O=C(CCCc1ccccn1)c1ccccc1,1.8%,3.85%,2.5%,5.35%,-31.6%,-1.45%
O=C(O)CCc1ccccc1CC(=O)O,12.8%,-9.95%,-10.8%,-10.1%,-12.3%,13.2%
Cc1ccc(S(=O)(=O)N2N=C(c3ccccc3)CC2c2ccccc2)cc1 (configuration not stated),83.1% (active),87.1% (active),88.4% (active),81% (active),82% (active),91% (active)
O=C1CCC(N2C(=O)c3ccccc3C2=O)C(=O)O1 (configuration not stated),-21.9%,-5.45%,-0.95%,-38%,8.5%,-12.9%
O=C(OC1CCC(c2ccccc2)C1)c1cc([N+](=O)[O-])cc([N+](=O)[O-])c1 (configuration not stated),35%,25.9%,29.4%,-4.3%,44.3%,58.1%
CCCCCCC[CH2][Sn]1([CH2]CCCCCCC)[O]C2C(CO)OC(n3ccc4c(N)ncnc43)C2[O]1 (configuration not stated),-0.4%,15.2%,18.1%,70.2% (active),4.45%,-0.85%
CC1=CC(C(O)C(C)C)C(C)(Cc2ccc(C)cn2)NC1c1ccccc1 (configuration not stated),50.6%,-6.3%,5.45%,15.2%,-2.05%,0.5%
CCCCOC(=O)NC(=O)c1cc2ccc(N(CC)CC)cc2oc1=O,-10.5%,3.5%,8.7%,3.4%,5.4%,4.2%
CC(C)(c1ccc(C(=O)O)cc1)c1ccc(C(=O)O)cc1,-1.65%,5.05%,-1.1%,-5.7%,-14.5%,-9.15%
Cc1cc(=O)n2c(cc3cccccc32)n1,14.6%,-1.3%,-13.4%,-23.4%,-23.4%,4.65%
CN(C)C12CCC(c3ccccc31)c1ccccc12,29.8%,20.8%,27.4%,8.6%,36.5%,4.25%
CCCC(=O)c1ccc(O)cc1,4.65%,3.45%,-6.2%,-12.6%,4.05%,0.2%
O=C(CC(c1ccccc1)N1CCCCC1)OC(c1ccccc1)c1ccc(Br)cc1 (configuration not stated),12.9%,4.05%,11.6%,7.95%,6.4%,2.8%
CN1CCN(C2=NCCO2)CC1,6.4%,22.1%,32.3%,32%,12.8%,20.2%
C=C(c1nc2ccc(Cl)cc2[nH]c1=O)C(O)c1ccc(C(O)C(=O)c2nc3ccc(Cl)cc3[nH]c2=O)cc1 (configuration not stated),5.85%,4.55%,-15.6%,-68.8%,-1.4%,9.05%

Structure (SMILES),growth inhibition [1],growth inhibition [2],growth inhibition [3],growth inhibition [4],growth inhibition [5],growth inhibition [6]
Cc1nc(C)c(C(=O)NNC(=O)C[n+]2ccccc2)cc1C(=O)NNC(=O)C[n+]1ccccc1,-27.6%,-4.15%,-11.4%,11.7%,-12.4%,-25.1%
CNc1c(F)cc(C#N)cc1F,12.1%,11.1%,1.75%,3.8%,0.75%,10.8%
CC(C)N(C(=O)C1C2CCC(CC2)C1C(=O)N(C(C)C)C(C)C)C(C)C (configuration not stated),2.4%,17.5%,11.3%,-0.9%,27.6%,20.7%
COC(=O)C1C(O)C(C)C(O)OC1C(C)C(O)C(C)/C=C\C=C(/C)C(=O)Nc1c(C)c(OC(C)=O)c2c(c1O)C(=O)C(C)=C1OCOC(/C(C)=C/C(C)=O)=C12 (configuration not stated),14.6%,8.3%,9.8%,13.4%,14%,17.6%
CC1(O)CC2(O)C=CC3=C(C(=O)c4cccc(O)c4C3=O)C2(O)C(=O)C1O (configuration not stated),14.2%,4.1%,30.4%,15.8%,22.9%,16.6%
COc1cc(C(C)O)c[n+](CCC2CNc3ccccc32)c1 (configuration not stated),-4.65%,-2.2%,5.8%,18.6%,6.45%,-21.1%
O=[N+]([O-])C1CC(O)C(O)CC1c1ccc2c(c1)OCO2 (configuration not stated),11.1%,7.25%,1.7%,3.05%,1.95%,3.7%
CC1OC(Cc2ccccc2)OC1C (configuration not stated),12.4%,13.8%,16.7%,0.4%,12.6%,9.9%
CC1=CC(=O)C(CCC#N)C(C)(C)C1 (configuration not stated),-8.6%,-17.9%,-1.75%,-36.9%,5.85%,-0.4%
S=C1NNC(=S)NN1,43.7%,29.8%,39.9%,37.9%,49.9%,62.7%
C/C(=N\NC(=S)N1CCC(c2ccccc2)CC1)c1ccccn1,-24.3%,3.95%,0.25%,-22.4%,4.65%,13.8%
COc1cccc(C(c2cc3c(cc2O)OCO3)N2CCOCC2)c1O (configuration not stated),15.9%,30.6%,51.4%,8.7%,1.35%,77.4% (active)
COC(=O)[C@H]1[C@H]2C[C@@H]3c4[nH]c5ccccc5c4CCN3C[C@H]2C[C@@H](OC(=O)c2cc(OC)c(OC)c(OC)c2)[C@@H]1OC,15.8%,-7.35%,17.1%,5.6%,18.5%,17.3%
O=c1[nH]c(Nc2ccccc2)nc2c1ncn2CC(O)CSCCO (configuration not stated),16.1%,13.2%,26.7%,8.45%,10.4%,-27.4%
Nc1ccc(N=Nc2ccncc2)c2ccccc12,31.7%,22.5%,4.1%,-15.1%,28%,19.7%
Cn1ncc2c(=O)[nH]c(NCCO)nc21,3.3%,1.25%,0.9%,-16.9%,8.7%,0.4%
CN=Cc1c(O)ccc2ccccc12.[Cu+2],15.3%,7.6%,1.7%,6.45%,-32.9%,52.9%
COc1cccc(N2C(=O)[C@H]3[C@H]4CC(C(C)(C)C)CC[C@H]4c4c([nH]c5ccccc45)[C@H]3C2=O)c1 (some centres not stated),1.65%,-18.9%,8.25%,31.7%,-9.4%,-2.4%
